# Assay results reported in PubChem BioAssay AID1918990 (ICCB-Longwood Screening Facility, Harvard Medical School, 2023).
# Among all 29,000 compounds or so, about 85 (0.3%) were called active. Shown is part of a subset that was picked to be rich in actives. A number with no mark means an inactive call.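 How the source made its calls: active means replicate mean overnight rise in green fluorescent reporter signal, 3 or more SD over negative controls; inactive means the rest.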
# Assay: activators of Burkholderia fixLJ two-component system, primary screen, B. multivorans, GFP reporter (AID 1918990)
# Conditions: B. multivorans fixK-promoter GFP reporter, 18 h; hits give high values
row,Structure (SMILES),z-score
1,Cc1c(NC(=O)c2cc(=O)c3ccccc3o2)c(=O)n(-c2ccccc2)n1C,-0.69
2,Cc1cccc(C(=O)N2CCC[C@@]3(CN(Cc4ncc(C)[nH]4)CCC3O)C2)c1 (stereo partly specified),0.68
3,O=C(NC1CCCC1Cc1ccc(F)cc1)c1cccc(=O)[nH]1 (stereo unspecified),0.15
4,CCC(=O)N1CCc2cc(S(=O)(=O)NC(Cc3ccccc3)C(=O)NCc3ccccc3)ccc21 (stereo unspecified),-1.81
5,Cc1ccc(NC(=O)NC(C)c2c(-n3cccc3)sc(C)c2C)c(C)c1 (stereo unspecified),-1.6
6,CCOc1ccc2nc(N3CCC(C(=O)Nc4cc(C)ccc4C)CC3)sc2c1,-0.96
7,COc1ccccc1C1C(C(=O)N2CCCCC2)=C(C)Nc2nc3ccccc3n21 (stereo unspecified),-0.33
8,COc1ccc(C2=NC3(CCCCC3)N(CC(=O)Nc3ccc(C(C)C)cc3)C2=O)cc1,-0.47
9,COc1ccc(CCNCc2c(C(=O)O)c(C)n(Cc3cccc(C)c3)c2C)cc1OC,-1.27
10,CCC(=O)N1CCc2cc(Br)cc(S(=O)(=O)CCC(=O)NCCc3ccc(OC)c(OC)c3)c21,2.58
11,COc1ccccc1CNC(=O)CCn1c(=O)c2ccccc2n(CC(=O)Nc2cccc(Cl)c2)c1=O,0.27
12,O=S(=O)(NCC(c1ccccc1)N1CCc2ccccc21)c1ccccc1 (stereo unspecified),-0.54
13,CCCSc1ncc(Cl)c(C(=O)Nc2c(C(=O)Nc3ccccc3)oc3ccccc23)n1,-0.41
14,Cc1ccn2c(Nc3ccc4c(c3)OCCO4)c(-c3ccc(C)s3)nc2c1,0.86
15,COc1cc(Br)cc2cc(S(=O)(=O)c3ccccc3)c(=O)oc12,-0.19
16,Nc1ccnc(N2CCCC(c3[nH]ncc3-c3ccc(F)cc3)C2)n1 (stereo unspecified),-0.16
17,CCC1CCCCN1S(=O)(=O)c1ccc(NC(=O)c2cc(=O)c3ccccc3o2)cc1 (stereo unspecified),-1.59
18,COc1ccc(NC(=O)c2cnc(Nc3ccc(C)c(Cl)c3)c3ccccc23)cc1OC,0.07
19,CCC(=O)N1CCc2cc(Br)cc(S(=O)(=O)CCC(=O)N3CCN(c4ccc(F)cc4)CC3)c21,3.68 (active)
20,Cc1nc2c(-c3ccccc3)c(C)nn2c(C)c1CCC(=O)NCCc1ccccc1,-0.95
21,COc1cc(C(=O)N2CCC(O)(c3ccc(C)cn3)CC2)nc(OC)n1,-2.73

row,Structure (SMILES),z-score
1,CCOc1ccc(N2CC(c3nc4ccccc4n3CCOc3ccc(OC)cc3)CC2=O)cc1 (stereo unspecified),-4.05
2,CSc1ncc(Cl)c(C(=O)Nc2ccc(S(=O)(=O)N3CCCC(C)C3)cc2)n1 (stereo unspecified),0
3,CN(CC(=O)Nc1cccc(C(F)(F)F)c1)S(=O)(=O)c1cccs1,-1.64
4,COc1cccc(NC(=O)C2CCN(c3cc(C)nc4c(-c5ccc(Cl)cc5)c(C)nn34)CC2)c1,-0.45
5,CC(C)(C)C(Cn1ccnc1)NC(=O)C=Cc1cc(CO)cs1 (stereo unspecified),0.54
6,CCC(=O)N1CCc2cc(S(=O)(=O)NCCC(=O)Nc3cccc(C)c3C)ccc21,-0.9
7,Cc1ccc(N2CC(C(=O)Nc3ccc(N(C)C)cc3)CC2=O)cc1Cl (stereo unspecified),0.09
8,CCCn1nccc1S(=O)(=O)NCc1csc(-c2cnccn2)n1,-1.08
9,CCOC(=O)c1ccc(NC(=O)CC2C(=O)N(c3cccc(OC)c3)C(=O)N2C2CCCCC2)cc1 (stereo unspecified),-0.28
10,COC(=O)c1ccc(C2C(C(=O)Nc3ccccc3)=C(C)Nc3nc4ccccc4n32)cc1 (stereo unspecified),-1.77
11,O=C(CSc1nnc(CNC(=O)c2ccccc2)n1-c1ccc(F)cc1)Nc1ccccc1F,-1.09
12,CN(C)C1CN(Cc2cnc(-c3ccc(Cl)cc3)nc2)CC1O (stereo unspecified),-0.39
13,c1ccc(-c2noc(CCn3ccnc3-c3cnsc3)n2)nc1,0.47
14,Cc1ccc(-c2nc3cccc(C)n3c2Nc2ccc3c(c2)OCCO3)cc1,0.46
15,CC(=O)c1ccc(N2CCN(c3nc4c(S(=O)(=O)c5ccccc5)nnn4c4ccc(Cl)cc34)CC2)cc1,0.23
16,COc1cc(C2c3c(oc4ccccc4c3=O)C(=O)N2c2nc(C)c(C)s2)ccc1O (stereo unspecified),-1
17,COC(=O)c1ccc(N2CCN(C(=O)c3csc(C)n3)CC2)cc1,-0.55
18,COc1c(Cl)cc(C(=O)N(Cc2ccccc2F)C2CCS(=O)(=O)C2)cc1Cl (stereo unspecified),-0.89
19,CCOc1ccc(-c2n[nH]c3c2C(c2ccccc2OC)N(c2ccc(Br)cc2)C3=O)cc1 (stereo unspecified),-0.62
20,CCn1c(=O)c(=O)n(CC)c2cc(N3CCCCC3)c(NC(=O)c3ccc(Cl)cc3)cc21,15.3 (active)
21,CC(C)c1ccc2oc(-c3cc(NC(=O)c4cccs4)ccc3Cl)nc2c1,0.16

row,Structure (SMILES),z-score
1,CS(=O)(=O)N1CCCn2nc(CNC(=O)CC3CCCC3)cc2C1,-0.69
2,CC(=O)N1CCCCC1C(=O)Nc1cccc(-n2cccn2)c1 (stereo unspecified),-4.62
3,CCSC(C)C(=O)N1CCc2c(nc(-c3ccncc3)nc2N(C)C)C1 (stereo unspecified),-1.6
4,CCOC(=O)C1CCCN(C(=O)Cn2ncc3c(C)n(Cc4ccc(F)cc4)c(C)c3c2=O)C1 (stereo unspecified),0.33
5,CCOC(=O)c1ccc(N2C(=O)c3n[nH]c(C)c3C2c2ccc(O)c(OC)c2)cc1 (stereo unspecified),-1.68
6,CC(=O)N1CCN(Cc2cc(Cl)cc(Cl)c2)C2CS(=O)(=O)CC21 (stereo unspecified),1.37
7,CCCc1cc(CNC(=O)c2ccc3c(c2)OCC(=O)N3)on1,0.27
8,CC1CCCCN1Cc1c(O)ccc2c(=O)c(-c3cccc(Cl)c3)c(C(F)(F)F)oc12 (stereo unspecified),-3.67
9,CC(C)Cn1c(=O)c2ccccc2n2c(CCC(=O)N3CCN(c4cccc(Cl)c4)CC3)nnc12,-1.08
10,CCOc1ccccc1C(=O)NC1(C(F)(F)F)NC(=O)N(CCc2ccc(OC)c(OC)c2)C1=O (stereo unspecified),-3.27
11,COCCNC(=O)c1cc(-c2cccc(Cl)c2)on1,1.09
12,COc1ccc(Cl)cc1NC(=O)NCC1CCN(Cc2ccccc2F)CC1,-7.23
13,COc1cc(OC)c(N(C)C(=O)c2cc3c(=O)oc4ccccc4c3s2)cc1Cl,-1.12
14,CCN(C(=O)Cn1cnc2sc(C)c(S(=O)(=O)N3CCN(c4ncccn4)CC3)c2c1=O)c1ccccc1F,-2.69
15,CN(Cc1ccccc1)C(=O)c1cc2c(=O)n(C)c3ccccc3c2s1,0.14
16,Cc1nn(-c2nc(-c3ccccc3)cc(C(F)(F)F)n2)c(C)c1Cl,-0.93
17,CCCOc1ccc(C2c3c(-c4ccccc4O)n[nH]c3C(=O)N2Cc2cccnc2)cc1 (stereo unspecified),-1.98
18,CN1CCCn2nc(C(=O)NCCCCc3ccccc3)cc2C1,-1.24
19,Cc1ccc(OCC(=O)NC(c2ccc3c(c2)CCO3)C2CC(O)C2)cc1 (stereo unspecified),0.72
